# Assay results reported in PubChem BioAssay (EPA / NIEHS).
# Where “and” joins values, the source holds several entries; their conditions need not be identical. Identical values can stand only once. Records with an inconclusive call do not appear. Calls of active or inactive are those of the source. Rule for the calls: active = hit-call score of the fitted dose curve at least 0.9, where 1 is the maximum; inconclusive = response in the unintended direction; inactive = score below 0.9.
# How the values were obtained:
# [1] = ACEA_AR_agonist_AUC_viability: ACEA Biosciences xCELLigence Real-Time Cell Analysis on Androgen Receptor Agonism for Viability (AID 2283775)
# How it was run: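 Read-out is area under the impedance curve at 80 h post-dose in 22Rv1 cells, with DMSO as baseline and signal loss taken as reduced viability. Compounds ran in duplicate from 100 uM final.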
# [2] = ACEA_AR_antagonist_AUC_viability: ACEA Biosciences xCELLigence Real-Time Cell Analysis on Androgen Receptor Antagonism for Viability (AID 2283776);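 note: area under impedance growth curve at 80 h after dosing as viability; hits lower the growth signal relative to DMSO meaning cytotoxicity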
# How it was run: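 22Rv1 human prostate cancer cells were seeded on electrode plates, monitored overnight, then exposed to eight 1:4 dilutions from 100 uM final. Impedance-based growth kinetics at 80 h gave an AUC viability endpoint normalized to DMSO.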
# [3] = ACEA_ER_AUC_viability: ACEA Biosciences xCELLigence Real-Time Cell Analysis on Estrogen Receptor Agonism for Viability (AID 2283782);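 note: continuous compound exposure with impedance area under curve over 80 h; hit means loss of impedance signal meaning reduced cell growth or viability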
# How it was run: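 T-47D; phenol red-free RPMI1640 + 10% CS-FBS; 8 conc., 1:4 serial, max 100 uM final, ≤0.5% DMSO; n = 2; continuous exposure; impedance monitored to 80 h post-dose; AUC vs DMSO.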
# [4] = target: AR (gene 367) (UniProt P10275); test: ACEA_AR_agonist_80hr: ACEA Biosciences xCELLigence Real-Time Cell Analysis on Androgen Receptor Agonism for Proliferation (AID 2283783);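 note: hits increase impedance growth signal above DMSO baseline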
# How it was run: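 Androgen-driven proliferation in 22Rv1 cells is tracked as electrical impedance, taken 80 h after continuous exposure to compound (eight concentrations, 1:4 steps, maximum 100 uM final). Activity is fitted in the positive direction with DMSO as baseline.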
# [5] = target: AR (gene 367) (UniProt P10275); test: ACEA_AR_antagonist_80hr: ACEA Biosciences xCELLigence Real-Time Cell Analysis on Androgen Receptor Antagonism for Proliferation (AID 2283787);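 note: hits lower the impedance growth signal relative to DMSO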
# How it was run: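 Growth-kinetic antagonist readout in 22Rv1 cells, taken 80 h after continuous compound exposure. Activity fitted as signal loss relative to DMSO negative control.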
# [6] = ATG_M_06_XSP2: Attagene TRANS-FACTORIAL Multi-Species (XSP2) HepG2 Assay for M06 Transcription Factor (Internal Marker) (AID 2283811);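 note: internal background marker reporter mRNA measured by RT-PCR and capillary electrophoresis; hits are increases in signal above the DMSO baseline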
# How it was run: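 HepG2, multiplexed reporter transfection; 24 h dosing; AR stimulated with 3 nM 6-alpha-fluorotestosterone + 1.5 nM norgestrel; RNA → RT-PCR → 6-FAM primer extension → HpaI → CE. Positive direction vs DMSO.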
# [7] = test system: turtle Estrogen Receptor (ERa), gene 101933533; test: ATG_trERa_XSP2: Attagene TRANS-FACTORIAL Multi-Species (XSP2) HepG2 Assay for turtle Estrogen Receptor (ERa) (AID 2283812);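 note: human HepG2 liver cells transiently expressing turtle ERa-Gal4 chimeric receptor; actives raise reporter signal above DMSO so AC50 reflects agonist activity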
# How it was run: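 HepG2 cells transiently transfected with GAL4-UAS reporter units expressing turtle ERa-Gal4 chimera. Reporter mRNA measured after 24 h dosing by RT-PCR, fluorescent labelling and capillary electrophoresis; gain of signal fitted versus DMSO.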
# AR (gene 367), sequence (P10275 whole entry, looked up): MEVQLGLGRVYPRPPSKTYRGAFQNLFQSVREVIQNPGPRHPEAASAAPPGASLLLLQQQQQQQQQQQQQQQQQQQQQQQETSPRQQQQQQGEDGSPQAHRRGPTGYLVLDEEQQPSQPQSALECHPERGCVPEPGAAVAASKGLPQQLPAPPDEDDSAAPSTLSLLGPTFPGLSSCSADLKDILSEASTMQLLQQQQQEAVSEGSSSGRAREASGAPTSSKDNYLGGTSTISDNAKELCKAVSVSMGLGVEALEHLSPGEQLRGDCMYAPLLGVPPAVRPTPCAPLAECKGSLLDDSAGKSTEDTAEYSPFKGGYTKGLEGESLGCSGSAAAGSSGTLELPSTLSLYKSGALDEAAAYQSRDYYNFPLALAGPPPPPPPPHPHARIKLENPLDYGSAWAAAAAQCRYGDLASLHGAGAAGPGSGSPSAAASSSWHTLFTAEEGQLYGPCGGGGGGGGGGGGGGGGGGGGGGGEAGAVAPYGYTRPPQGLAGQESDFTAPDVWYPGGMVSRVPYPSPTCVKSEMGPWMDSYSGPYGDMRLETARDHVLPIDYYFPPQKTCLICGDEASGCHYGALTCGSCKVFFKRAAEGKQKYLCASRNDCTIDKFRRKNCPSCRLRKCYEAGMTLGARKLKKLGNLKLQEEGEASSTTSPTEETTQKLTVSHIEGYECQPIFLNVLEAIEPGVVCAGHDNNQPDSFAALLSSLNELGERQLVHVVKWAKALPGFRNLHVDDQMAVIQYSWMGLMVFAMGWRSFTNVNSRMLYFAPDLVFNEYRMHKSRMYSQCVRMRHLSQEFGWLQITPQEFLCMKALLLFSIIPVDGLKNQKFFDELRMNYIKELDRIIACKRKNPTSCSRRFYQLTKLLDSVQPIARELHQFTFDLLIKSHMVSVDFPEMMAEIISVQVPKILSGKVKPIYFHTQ
structure (smiles),measurement,setting,value
CCCCCCOC(=O)c1ccccc1,outcome,[1],inactive
OC[C@@H](O)[C@@H](O)[C@H](O)[C@@H](O)CO,outcome,[1],inactive
same,outcome,[2],inactive
same,outcome,[3],inactive
[Co],outcome,[1],inactive
same,outcome,[3],inactive
CC(C)=CCCC(C)CCOC(=O)C(C)C (stereo not given),AC50,[3],50 µM (active)
COC(=O)C1CCC(C(=O)OC)CC1 (stereo not given),outcome,[1],inactive
same,outcome,[2],inactive
same,outcome,[3],inactive
CCCCCCC(C)OC(=O)CCCCC(=O)OC(C)CCCCCC (stereo not given),outcome,[2],inactive
same,outcome,[4],inactive
same,outcome,[5],inactive
Cc1ccc(S(=O)(=O)NCl)cc1,outcome,[3],inactive
CC(C)OC(=O)c1ccccc1C(=O)OC(C)C,outcome,[1],inactive
same,outcome,[2],inactive
same,outcome,[3],inactive
CC/C=C\CCOC(C)=O,outcome,[1],inactive
same,outcome,[2],inactive
same,outcome,[3],inactive
O=C(O)C(F)(F)C(F)(F)C(F)(F)C(F)(F)C(F)(F)C(F)(F)C(F)(F)C(F)(F)C(F)(F)C(F)(F)C(F)(F)C(F)(F)C(F)(F)F,AC50,[3],2.91 µM (active)
CNC(=S)NC,outcome,[1],inactive
same,outcome,[2],inactive
same,outcome,[4],inactive
same,outcome,[5],inactive
Cc1cccc(N(C)C)c1,AC50,[3],25.6 µM (active)
C1COCCN1,outcome,[1],inactive
same,outcome,[2],inactive
same,outcome,[3],inactive
C=C(C)C(=O)OCC(F)(F)C(F)(F)C(F)(F)C(F)(F)C(F)(F)C(F)(F)C(F)(F)F,outcome,[3],inactive
FC(F)(F)C(F)(F)C(F)(F)C(F)(F)C(F)(F)C(F)(F)C(F)(F)I,outcome,[3],inactive
FC(F)(F)C(F)(F)C(F)(F)C(F)(F)C(F)(F)CCI,outcome,[3],inactive
C#C[C@]1(O)CC[C@H]2[C@@H]3CCc4cc(OC)ccc4[C@H]3CC[C@@]21C,outcome,[1],inactive
same,outcome,[2],inactive
same,outcome,[6],inactive
same,AC50,[7],0.21 nM (active) and 0.082 nM (active)
COC(OC(C)=O)c1ccccc1 (stereo not given),outcome,[3],inactive
C=CC(F)(F)C(F)(F)C(F)(F)C(F)(F)C(F)(F)C(F)(F)C(F)(F)C(F)(F)C=C,outcome,[3],inactive
c1ccc(B(c2ccccc2)c2ccccc2)cc1,outcome,[1],inactive
same,outcome,[2],inactive
same,outcome,[6],inactive
same,AC50,[7],4.9 µM (active) and 7.88 µM (active)
CCN(CC)c1ccc2c(C)cc(=O)oc2c1,AC50,[3],17.1 µM (active)
Oc1ccc(Nc2ccccc2)cc1,AC50,[3],25.4 µM (active)
CS(C)(=O)=O,outcome,[3],inactive
CCCCCCOC(=O)c1ccccc1O,outcome,[1],inactive
same,outcome,[2],inactive
same,outcome,[3],inactive
same,outcome,[5],inactive
O=C(O)C(F)(F)C(F)(F)C(F)(F)F,outcome,[3],inactive
